According to PubChem BioAssay (EPA / NIEHS):
The source made the active and inactive calls. How the source made its calls: active means hit-call score of the fitted dose curve at least 0.9, where 1 is the maximum; inactive means score below 0.9.

Experiments:
[1] = read-out: Interferon-gamma inducible Protein 10 (IP10), CXCL10 (gene 3627); test: BSK_BE3C_IP10: BioMAP Diversity Plus: BE3C Assay for Interferon-gamma inducible Protein 10 (IP10) Biomarker Activity (AID 2283034); details: primary human bronchial epithelial cells; actives raise or lower the signal
Outline: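 IP-10 quantified by ELISA serves as the endpoint. Cells: primary human bronchial epithelium, read 24 h after compound addition. Activity is derived by bidirectional fitting with DMSO as negative control.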

[2] = read-out: Monokine induced gamma interferon (MIG), CXCL9 (gene 4283); test: BSK_BE3C_MIG: BioMAP Diversity Plus: BE3C Assay for Monokine induced gamma interferon (MIG) Biomarker Activity (AID 2283035); details: primary human bronchial epithelial cells; actives raise or lower the signal;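 further: MIG protein measured by ELISA in BE3C cultures after 24 h of dosing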
Outline: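 hu bronchial epithelial 1° cells, 24 h cpd; MIG by ELISA; bidirectional fit, DMSO = baseline.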

[3] = read-out: Transforming growth factor beta 1 (TGFb1), TGFB1 (gene 7040); test: BSK_BE3C_TGFb1: BioMAP Diversity Plus: BE3C Assay for Transforming growth factor beta 1 (TGFb1) Biomarker Activity (AID 2283036;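 further: TGF-b1 protein level measured by ELISA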); details: primary human bronchial epithelial cells; actives raise or lower the signal
Outline: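 Bronchial epithelial primary cells are treated with test chemical, then TGF-b1 is quantified by ELISA after 24 hours. Values derive from bidirectional fitting against DMSO, with cytotoxicity checked by SRB staining in parallel cultures.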

[4] = read-out: Plasminogen activator inhibitor-1 (PAI1), SERPINE1 (gene 5054); test: BSK_BE3C_PAI1: BioMAP Diversity Plus: BE3C Assay for Plasminogen activator inhibitor-1 (PAI1) Biomarker Activity (AID 2283037); details: primary human bronchial epithelial cells; actives raise or lower the signal
Outline: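 Values derive from bidirectional fitting against DMSO baseline of PAI-1 levels, measured by ELISA in human bronchial epithelial cells 24 h after compound addition.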

[5] = read-out: urokinase plasminogen activator (uPA), PLAU (gene 5328); test: BSK_BE3C_uPA: BioMAP Diversity Plus: BE3C Assay for urokinase plasminogen activator (uPA) Biomarker Activity (AID 2283038); details: primary human bronchial epithelial cells; actives raise or lower the signal;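 further: uPA protein level quantified by ELISA in cell cultures; uPA read one day after compound addition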
Outline: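 Measured by ELISA: uPA from human primary bronchial epithelial cells 24 h after chemical treatment. Values derive from bidirectional curve fitting with DMSO serving as negative control. Total protein by SRB staining in parallel wells flagged overt cytotoxicity.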

[6] = read-out: Urokinase-type plasminogen activator receptor (uPAR), PLAUR (gene 5329); test: BSK_BE3C_uPAR: BioMAP Diversity Plus: BE3C Assay for Urokinase-type plasminogen activator receptor (uPAR) Biomarker Activity (AID 2283039); details: primary human bronchial epithelial cells; actives raise or lower the signal;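 further: uPAR protein level measured by ELISA on the cells; cells exposed to compound for one day before measurement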
Outline: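 Steps: dose human primary bronchial epithelial cells, incubate 24 h, measure uPAR by ELISA, then fit gain- or loss-of-signal response bidirectionally relative to DMSO.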

[7] = read-out: Interleukin-6 (IL6), IL6 (gene 3569); test: BSK_CASM3C_IL6: BioMAP Diversity Plus: CASM3C Assay for Interleukin-6 (IL6) Biomarker Activity for (AID 2283040); details: primary human coronary artery smooth muscle cells; actives raise or lower the signal
[8] = read-out: Tissue plasminogen activator (tPA), PLAT (gene 5327); test: BSK_BE3C_tPA: BioMAP Diversity Plus: BE3C Assay for Tissue plasminogen activator (tPA) Biomarker Activity (AID 2283041); details: primary human bronchial epithelial cells; actives raise or lower the signal;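 further: tPA level quantified by ELISA one day after compound addition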
Outline: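 Gain- or loss-of-signal in tPA, measured by ELISA, derived by bidirectional fitting against DMSO. Cells: human primary bronchial epithelial; read at 24 h after chemical dosing.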

[9] = read-out: Interleukin-8 (IL8), CXCL8 (gene 3576); test: BSK_CASM3C_IL8: BioMAP Diversity Plus: CASM3C Assay for Interleukin-8 (IL8) Biomarker Activity (AID 2283042); details: primary human coronary artery smooth muscle cells; actives raise or lower the signal;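 further: IL-8 protein level quantified by ELISA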
[10] = read-out: Human Leukocyte Antigen - DR isotype (HLADR), HLA-DRA (gene 3122); test: BSK_CASM3C_HLADR: BioMAP Diversity Plus: CASM3C Assay for Human Leukocyte Antigen - DR isotype (HLADR) Biomarker Activity (AID 2283043); details: primary human coronary artery smooth muscle cells; actives raise or lower the signal;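 further: cell-surface HLA-DR protein level quantified by ELISA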
[11] = read-out: Macrophage colony-stimulating factor (MCSF), CSF1 (gene 1435); test: BSK_CASM3C_MCSF: BioMAP Diversity Plus: CASM3C Assay for Macrophage colony-stimulating factor (MCSF) Biomarker Activity (AID 2283044); details: primary human coronary artery smooth muscle cells; actives raise or lower the signal;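 further: M-CSF protein amount quantified by ELISA after 24 h exposure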
[12] = read-out: Low-density lipoprotein receptor (LDLR), LDLR (gene 3949); test: BSK_CASM3C_LDLR: BioMAP Diversity Plus: CASM3C Assay for Low-density lipoprotein receptor (LDLR) Biomarker Activity (AID 2283045); details: primary human coronary artery smooth muscle cells; actives raise or lower the signal;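 further: LDLR protein level on the cell surface quantified by ELISA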
[13] = read-out: Monocyte Chemoattractant Protein-1 (MCP1), CCL2 (gene 6347); test: BSK_CASM3C_MCP1: BioMAP Diversity Plus: CASM3C Assay for Monocyte Chemoattractant Protein-1 (MCP1) Biomarker Activity (AID 2283046); details: primary human coronary artery smooth muscle cells; actives raise or lower the signal;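 further: MCP-1 level quantified by ELISA 24 h after dosing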
[14] = BSK_CASM3C_Proliferation: Cell Proliferation Assessment in the BioMAP Diversity Plus: CASM3C Assay (AID 2283047); details: primary human coronary artery smooth muscle cells;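 further: sulforhodamine B total protein stain as relative cell number at 560 nm; sub-confluent cells exposed 48 h before staining; fitted both ways against DMSO so gain or loss of cell number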
[15] = read-out: Monokine induced gamma interferon (MIG), CXCL9 (gene 4283); test: BSK_CASM3C_MIG: BioMAP Diversity Plus: CASM3C Assay for Monokine induced gamma interferon (MIG) Biomarker Activity (AID 2283048); details: primary human coronary artery smooth muscle cells; actives raise or lower the signal;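 further: MIG protein level measured by ELISA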
[16] = read-out: serum amyloid A (SAA), SAA1 (gene 6288); test: BSK_CASM3C_SAA: BioMAP Diversity Plus: CASM3C Assay for serum amyloid A (SAA) Biomarker Activity (AID 2283049); details: primary human coronary artery smooth muscle cells; actives raise or lower the signal;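 further: SAA protein level quantified by ELISA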
[17] = BSK_CASM3C_SRB: Viability Assessment in the BioMAP Diversity Plus: CASM3C Assay (AID 2283050); details: primary human coronary artery smooth muscle cells;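 further: total protein by SRB staining as cytotoxicity measure in parallel cultures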
[18] = read-out: Thrombomodulin, THBD (gene 7056); test: BSK_CASM3C_Thrombomodulin: BioMAP Diversity Plus: CASM3C Assay for Thrombomodulin Biomarker Activity (AID 2283051); details: primary human coronary artery smooth muscle cells; actives raise or lower the signal;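 further: thrombomodulin protein level measured by ELISA 24 h after dosing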
[19] = read-out: Tissue Factor, F3 (gene 2152); test: BSK_CASM3C_TissueFactor: BioMAP Diversity Plus: CASM3C Assay for Tissue Factor Biomarker Activity (AID 2283052); details: primary human coronary artery smooth muscle cells; actives raise or lower the signal;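 further: cell surface tissue factor protein level read by ELISA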
[20] = read-out: Interferon-gamma inducible Protein 10 (IP10), CXCL10 (gene 3627); test: BSK_hDFCGF_IP10: BioMAP Diversity Plus: hDFCGF Assay for Interferon-gamma inducible Protein 10 (IP10) Biomarker Activity (AID 2283053); details: primary human foreskin fibroblasts; actives raise or lower the signal
Outline: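 Cells: human dermal foreskin fibroblasts. Exposure: 24 h post-dosing. Detection: IP-10 ELISA, with values expressed against DMSO controls and fitted in both directions.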

In the case of `Nc1cc2c3c(c1)C(c1ccccc1)=N[C@@H](NC(=O)c1cccnc1)C(=O)N3CC2`, the outcome [1] is reported as “inactive”, the outcome [2] is reported as “inactive” and the outcome [3] is reported as “inactive”. The outcome [4] was “inactive”, the outcome [5] was “inactive” and the outcome [6] was “inactive”. For the same molecule, the outcome [7] was “inactive”, the outcome [8] was “inactive” and the outcome [9] was “inactive”. The outcome [10] was “inactive”, the outcome [11] was “inactive” and the outcome [12] was “inactive”. The outcome [13] was “inactive”, the outcome [14] was “inactive” and the outcome [15] was “inactive”. For the same molecule, the outcome [16] was “inactive”, the outcome [17] was “inactive” and the outcome [18] was “inactive”. The outcome [19] was “inactive” and the outcome [20] was “inactive”.
In the case of `CC(C)(C)c1ccccc1OP(=O)(Oc1ccccc1)Oc1ccccc1`, the outcome [1] is reported as “inactive”, the outcome [2] is reported as “inactive” and the outcome [3] is reported as “inactive”. The outcome [4] was “inactive”, the outcome [5] was “inactive” and the outcome [6] was “inactive”. The outcome [7] was “inactive”, the outcome [8] was “inactive” and the outcome [9] was “inactive”. For the same molecule, the outcome [10] was “inactive”, the outcome [11] was “inactive” and the AC50 [12] was 4.61 µM (active). The outcome [13] was “inactive”, the AC50 [14] was 20 µM (active) and the outcome [15] was “inactive”. The outcome [16] was “inactive”, the AC50 [17] was 5.23 µM (active) and the AC50 [18] was 11.7 µM (active). For the same molecule, the outcome [19] was “inactive” and the AC50 [20] was 20 µM (active).
For `O=C(O)C(Cl)Cl`, the outcome [1] was “inactive”, the outcome [2] was “inactive” and the outcome [3] was “inactive”. For the same molecule, the outcome [4] was “inactive”, the outcome [5] was “inactive” and the outcome [6] was “inactive”. The outcome [7] was “inactive”, the outcome [8] was “inactive” and the outcome [9] was “inactive”. The outcome [10] was “inactive”, the outcome [11] was “inactive” and the outcome [12] was “inactive”. The outcome [13] was “inactive”, the outcome [14] was “inactive” and the outcome [15] was “inactive”. The outcome [16] was “inactive”, the outcome [17] was “inactive” and the outcome [18] was “inactive”. For the same molecule, the outcome [19] was “inactive” and the outcome [20] was “inactive”.
In the case of `c1ccc2c(c1)Nc1ccccc1S2`, the outcome [1] is reported as “inactive”, the outcome [2] is reported as “inactive” and the outcome [3] is reported as “inactive”. For the same molecule, the outcome [4] was “inactive”, the outcome [5] was “inactive” and the outcome [6] was “inactive”. For the same molecule, the outcome [7] was “inactive”, the outcome [8] was “inactive” and the outcome [9] was “inactive”. For the same molecule, the outcome [10] was “inactive”, the outcome [11] was “inactive” and the outcome [12] was “inactive”. The outcome [13] was “inactive”, the outcome [14] was “inactive” and the outcome [15] was “inactive”. The outcome [16] was “inactive”, the outcome [17] was “inactive” and the AC50 [18] was 0.542 µM (active). For the same molecule, the outcome [19] was “inactive” and the AC50 [20] was 20 µM (active).
With `O=P1(N(CCCl)CCCl)NCCCO1` (stereo not given) the outcome [1] was “inactive”, the outcome [2] was “inactive” and the outcome [3] was “inactive”. The outcome [4] was “inactive”, the outcome [5] was “inactive” and the outcome [6] was “inactive”. The outcome [7] was “inactive”, the outcome [8] was “inactive” and the outcome [9] was “inactive”. The outcome [10] was “inactive”, the outcome [11] was “inactive” and the outcome [12] was “inactive”. The outcome [13] was “inactive”, the outcome [14] was “inactive” and the outcome [15] was “inactive”. The outcome [16] was “inactive”, the outcome [17] was “inactive” and the outcome [18] was “inactive”. For the same molecule, the outcome [19] was “inactive” and the outcome [20] was “inactive”.
With `OCC1CO1` (stereo not given) the outcome [1] was “inactive”, the outcome [2] was “inactive” and the outcome [3] was “inactive”. The outcome [4] was “inactive”, the outcome [5] was “inactive” and the outcome [6] was “inactive”. For the same molecule, the outcome [7] was “inactive”, the outcome [8] was “inactive” and the outcome [9] was “inactive”. The outcome [10] was “inactive”, the outcome [11] was “inactive” and the outcome [12] was “inactive”. The outcome [13] was “inactive”, the outcome [14] was “inactive” and the outcome [15] was “inactive”. For the same molecule, the outcome [16] was “inactive”, the outcome [17] was “inactive” and the outcome [18] was “inactive”. The outcome [19] was “inactive” and the outcome [20] was “inactive”.
For `CCOP(=S)(NC(C)C)Oc1ccccc1C(=O)OC(C)C` (stereo not given), the outcome [1] was “inactive”, the outcome [2] was “inactive” and the outcome [3] was “inactive”. For the same molecule, the outcome [4] was “inactive”, the outcome [5] was “inactive” and the outcome [6] was “inactive”. The outcome [7] was “inactive”, the outcome [8] was “inactive” and the outcome [9] was “inactive”. For the same molecule, the outcome [10] was “inactive”, the outcome [11] was “inactive” and the outcome [12] was “inactive”. The outcome [13] was “inactive”, the outcome [14] was “inactive” and the outcome [15] was “inactive”. For the same molecule, the outcome [16] was “inactive”, the outcome [17] was “inactive” and the outcome [18] was “inactive”. The outcome [19] was “inactive” and the outcome [20] was “inactive”.
